From PubChem BioAssay
Unmarked numbers belong to inactive results. Where a call stands in place of a potency, no number is given. For some assays here: Potency and affinity values are given separately. Activity calls are given as the source filed them. Unless noted, no rule for the calls is given here.

Experiments:
[1] = antimalarial activity against Dd2 strain (AID 2302;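 active = growth inhibition above 50% at the single 2 µM test dose, taken to imply half-maximal potency below 2 µM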); conditions: P. falciparum Dd2 in RBCs, LDH growth readout, 72 h; at 2 µM; hits give high values
[2] = HepG2 cytotoxicity, primary screen, cytotoxicity control for P. falciparum antimalarial project, cell-based, ATP luminescence (AID 2303;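 active = inhibition above 50%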); conditions: HepG2 viability, 24-48 h, at 10 µM, hits give high values
[3] = biological target: L-lactate dehydrogenase (Plasmodium falciparum (isolate CDC / Honduras)) (UniProt Q27743); assay: PfLDH activity inhibition – cell lysate, 3D7 strain, counter-screen for P. falciparum growth inhibition project (AID 2304); conditions: P. falciparum 3D7 crude extract, LDH APAD/NBT absorbance; at 2 µM; hits give high values
[4] = inhibition of 3D7 malaria parasite growth – strain 3D7 (AID 2306); conditions: P. falciparum 3D7 erythrocytic growth, LDH absorbance, 72 h; at 2 µM; hits give high values
[5] = biological target: Calcium-dependent protein kinase 1 (Plasmodium falciparum (isolate 3D7)) (UniProt P62344); assay: PfCDPK1 kinase inhibitors, biochemical, TCAMS library (AID 1159585; cut-off not given, nearly all actives have IC50 up to about 0.98 µM;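 also: inhibitors leave more ATP so luminescence rises with inhibition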); conditions: recombinant PfCDPK1, Kinase-Glo ATP depletion luminescence
[6] = biological target: Plasmodium falciparum protein kinase 6 (PK6, PF3D7_1337100) (UniProt Q8IDW1); assay: PfPK6 kinase inhibitors, biochemical, TCAMS library (AID 1159586); conditions: recombinant PfPK6, Kinase-Glo ATP depletion luminescence
[7] = biological target: Protein kinase 7 (PK7), Plasmodium falciparum 3D7 (PF3D7_0213400) (UniProt Q7YTF7); assay: inhibition of Plasmodium PK7 catalytic activity – biochemical, TCAMS antimalarial set, Kinase-Glo luminescence (AID 1159587); conditions: recombinant PfPK7, Kinase-Glo ATP depletion luminescence
[8] = biological target: Calcium-dependent protein kinase 4 (Plasmodium falciparum (isolate 3D7)) (UniProt Q8IBS5); assay: PfCDPK4 kinase inhibitors, biochemical, TCAMS library (AID 1159588; cut-off not given, nearly all actives have IC50 up to about 0.91 µM); conditions: recombinant PfCDPK4, Kinase-Glo ATP depletion luminescence
Sequence of Calcium-dependent protein kinase 4 (Plasmodium falciparum (isolate 3D7)) (Q8IBS5 whole entry, looked up): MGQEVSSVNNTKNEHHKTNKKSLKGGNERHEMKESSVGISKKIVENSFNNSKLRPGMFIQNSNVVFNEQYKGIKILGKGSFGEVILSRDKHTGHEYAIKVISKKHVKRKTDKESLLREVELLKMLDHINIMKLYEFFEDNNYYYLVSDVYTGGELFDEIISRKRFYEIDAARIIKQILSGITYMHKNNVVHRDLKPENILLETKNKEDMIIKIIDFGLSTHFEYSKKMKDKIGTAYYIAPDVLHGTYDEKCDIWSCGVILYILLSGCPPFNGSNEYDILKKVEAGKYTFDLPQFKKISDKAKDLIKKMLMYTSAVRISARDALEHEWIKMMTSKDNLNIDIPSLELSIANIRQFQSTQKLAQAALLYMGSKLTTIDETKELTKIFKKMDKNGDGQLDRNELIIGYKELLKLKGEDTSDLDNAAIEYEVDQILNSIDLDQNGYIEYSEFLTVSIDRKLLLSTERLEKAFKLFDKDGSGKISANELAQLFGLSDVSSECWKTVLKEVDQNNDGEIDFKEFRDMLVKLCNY

Sequence of L-lactate dehydrogenase (Plasmodium falciparum (isolate CDC / Honduras)) (Q27743 whole entry, looked up): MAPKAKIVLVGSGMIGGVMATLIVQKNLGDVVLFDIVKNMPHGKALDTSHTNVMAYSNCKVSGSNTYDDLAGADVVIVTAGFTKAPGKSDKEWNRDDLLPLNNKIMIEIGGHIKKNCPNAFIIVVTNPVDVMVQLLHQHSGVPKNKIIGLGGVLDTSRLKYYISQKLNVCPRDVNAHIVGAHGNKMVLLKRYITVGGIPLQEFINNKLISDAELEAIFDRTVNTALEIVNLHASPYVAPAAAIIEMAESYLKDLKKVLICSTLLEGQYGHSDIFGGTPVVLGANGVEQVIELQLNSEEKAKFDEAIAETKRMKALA
Sequence of Calcium-dependent protein kinase 1 (Plasmodium falciparum (isolate 3D7)) (P62344 whole entry, looked up): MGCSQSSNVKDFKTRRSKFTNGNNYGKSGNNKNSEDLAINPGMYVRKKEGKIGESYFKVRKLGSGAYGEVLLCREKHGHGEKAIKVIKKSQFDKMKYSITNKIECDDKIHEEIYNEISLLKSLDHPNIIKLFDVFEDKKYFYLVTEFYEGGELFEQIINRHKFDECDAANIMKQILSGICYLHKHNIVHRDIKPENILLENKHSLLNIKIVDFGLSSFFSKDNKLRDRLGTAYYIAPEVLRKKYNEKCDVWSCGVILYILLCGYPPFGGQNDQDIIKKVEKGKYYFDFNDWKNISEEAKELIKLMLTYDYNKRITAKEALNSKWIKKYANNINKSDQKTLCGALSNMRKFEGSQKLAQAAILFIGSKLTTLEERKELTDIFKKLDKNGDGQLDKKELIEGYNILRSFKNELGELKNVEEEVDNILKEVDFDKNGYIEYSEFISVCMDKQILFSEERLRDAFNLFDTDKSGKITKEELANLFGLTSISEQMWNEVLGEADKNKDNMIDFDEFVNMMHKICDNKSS
Sequence of Plasmodium falciparum protein kinase 6 (PK6, PF3D7_1337100) (Q8IDW1 1-305): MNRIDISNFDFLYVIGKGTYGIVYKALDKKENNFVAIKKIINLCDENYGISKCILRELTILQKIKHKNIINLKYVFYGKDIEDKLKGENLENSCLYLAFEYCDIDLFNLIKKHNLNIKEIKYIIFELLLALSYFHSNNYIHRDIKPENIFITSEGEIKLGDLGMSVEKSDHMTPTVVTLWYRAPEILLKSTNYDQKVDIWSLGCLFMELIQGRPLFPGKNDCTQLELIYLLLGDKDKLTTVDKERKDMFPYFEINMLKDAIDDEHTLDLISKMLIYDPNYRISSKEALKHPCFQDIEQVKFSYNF
Sequence of Protein kinase 7 (PK7), Plasmodium falciparum 3D7 (PF3D7_0213400) (Q7YTF7 1-343): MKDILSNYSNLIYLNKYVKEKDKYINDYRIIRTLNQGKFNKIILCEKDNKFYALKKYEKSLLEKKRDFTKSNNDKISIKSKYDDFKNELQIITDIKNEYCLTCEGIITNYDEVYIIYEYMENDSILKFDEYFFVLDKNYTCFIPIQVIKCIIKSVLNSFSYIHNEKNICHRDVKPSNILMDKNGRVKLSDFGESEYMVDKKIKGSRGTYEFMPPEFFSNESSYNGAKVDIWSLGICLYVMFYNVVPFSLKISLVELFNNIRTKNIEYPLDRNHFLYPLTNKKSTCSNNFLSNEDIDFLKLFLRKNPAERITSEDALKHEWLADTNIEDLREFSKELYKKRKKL

Structure (SMILES) | growth inhibition [1] | inhibition [2] | inhibition [3] [%] | growth inhibition [4] | outcome [5] | outcome [6] | outcome [7] | outcome [8]
O=c1cc(NCCCNC2CCOc3c(I)cc(Cl)cc32)[nH]c2ccccc12 (stereo not given) | 48% | -10% | -1 | 96% (active) | inactive | inactive | inactive | inactive
CN(C)c1ccc(C=C2SC(=Nc3ccccc3)N(c3ccccc3)C2=O)cc1[N+](=O)[O-] | 82% (active) | 9% | 7 | 96% (active) | inactive | inactive | inactive | inactive
CCCCNC(=O)[C@H](CC1CCCCC1)NC(=O)c1ccc(O)c(-c2ccc(OC)cc2)c1 | 12% | -8% | 5 | 89% (active) | inactive | inactive | inactive | inactive
Cc1cccc2[nH]c(-c3ccc(-c4cccc(NC(=O)Nc5ccsc5)c4)s3)nc12 | 29% | 30% | -3 | 100% (active) | inactive | inactive | inactive | inactive
CCCC1N=C(N)N=C(N)N1c1cccc([N+](=O)[O-])c1 (stereo not given) | 1% | -4% | 3 | 96% (active) | inactive | inactive | inactive | inactive
Cc1ccc(NC(=S)NC2CCN(CCCCCNC(=O)/C=C/c3ccc(Cl)c(Cl)c3)CC2)cc1Cl | 56% (active) | 45% | 7 | 100% (active) | inactive | inactive | inactive | inactive
Cc1cccc2[nH]c(-c3cccc(-c4cccc(NC(=O)CNc5ccc(C(N)=O)cc5)c4)c3)nc12 | 56% (active) | 15% | 6 | 100% (active) | inactive | inactive | inactive | inactive
O=C(NCCc1ccc(Cl)c(Cl)c1)C1CCCN(C(=O)c2ccc(O)c(-c3ccc(Cl)c(Cl)c3)c2)C1 (stereo not given) | 65% (active) | -9% | -3 | 96% (active) | inactive | inactive | inactive | inactive
O=[N+]([O-])c1ccc(Nc2nc(NCc3ccccc3)nc(NN=Cc3ccccc3[N+](=O)[O-])n2)cc1 | 99% (active) | 18% | -9 | 101% (active) | inactive | inactive | inactive | inactive
FC(F)(F)COc1ccc2ccccc2c1CCNCCCCNCCc1c(OCC(F)(F)F)ccc2ccccc12 | 53% (active) | 99% (active) | 0 | 100% (active) | inactive | inactive | inactive | inactive
CCN(CCNc1nc(NCCc2cnc[nH]2)nc(N(CCC#N)Cc2ccccc2)n1)c1cccc(C)c1 | 92% (active) | 13% | -3 | 101% (active) | inactive | inactive | inactive | inactive
CC(C)C[C@@H](/C=N/N1CCOC1=O)NC(=O)[C@H](CC(C)C)NC(=O)c1ccc(F)cc1 | 72% (active) | 1% | -4 | 85% (active) | inactive | inactive | inactive | inactive
N#Cc1cccc(C(=O)NC2CCN(CCCCCNC(=O)/C=C/c3ccc(Cl)c(Cl)c3)CC2)c1 | -1% | 11% | -9 | 103% (active) | inactive | inactive | inactive | inactive
COc1ccc(Cc2c(C)nc3nc(N)nc(N)c3c2C)cc1OC | -4% | 66% (active) | -1 | 93% (active) | inactive | inactive | inactive | inactive
CCC(C)OC(=O)C1=C(C)NC2=C(C(=O)CC(c3ccc(OC)c(OC)c3)C2)C1c1ccc(C)o1 (stereo not given) | 82% (active) | 6% | 2 | 93% (active) | inactive | inactive | inactive | inactive
OC(CNC1CCCCC1)Cn1c2ccc(Br)cc2c2cc(Br)ccc21 (stereo not given) | 100% (active) | 10% | 3 | 98% (active) | inactive | inactive | inactive | inactive
Cc1cc(N[C@@H](Cc2ccccc2)C(=O)NCc2cccc(F)c2)nc(NCCc2cccs2)n1 | 22% | 9% | 2 | 99% (active) | inactive | inactive | inactive | inactive
CN(Cc1cccc(F)c1)C1CCN(c2cc(NC(=O)c3cccc(F)c3)ccn2)CC1 | 13% | 12% | 3 | 94% (active) | inactive | inactive | inactive | inactive
O=C(N1CCN(c2cccc(C(F)(F)F)c2)CC1)C(Cl)(Cl)Cl | 35% | -8% | 2 | 89% (active) | inactive | inactive | inactive | inactive
Cc1cc(OCCCN2CCC(NS(=O)(=O)c3cc(Br)c(Cl)s3)CC2)c2ccccc2n1 | 39% | 5% | 3 | 95% (active) | inactive | inactive | inactive | inactive

Structure (SMILES) | growth inhibition [1] | inhibition [2] | inhibition [3] [%] | growth inhibition [4] | outcome [5] | outcome [6] | outcome [7] | outcome [8]
C#CC[C@@H](NC(N)=O)C(=O)O | 0% | 1% | -2 | 97% (active) | inactive | inactive | inactive | inactive
CCCNCc1ccc(-c2ccc(CN(Cc3ccc4c(c3)OCO4)C(=O)[C@H]3CCCO3)cc2)nc1 | 39% | 18% | -3 | 90% (active) | inactive | inactive | inactive | inactive
COc1cc(Cc2cnc(N)nc2N)cc(CC(C)O)c1O (stereo not given) | 2% | -2% | -2 | 93% (active) | inactive | inactive | inactive | inactive
Fc1ccccc1COc1ccc(Nc2ncnc3ccc(-c4nnc(C(F)(F)F)o4)cc23)cc1Cl | 46% | 7% | 4 | 100% (active) | inactive | inactive | inactive | inactive
CCNc1cc(C(=O)N[C@@H](Cc2ccccc2)[C@H](O)CNC(C)(C)CCCC(C)C)cc(N2CCCC2=O)c1 | 81% (active) | -12% | -1 | 100% (active) | inactive | inactive | inactive | inactive
O=C(Nc1cccc(C(F)(F)F)c1)c1ccc(S(=O)(=O)NCC2CCCN(CC3CCCCC3)C2)cc1 (stereo not given) | 9% | 26% | -4 | 95% (active) | inactive | inactive | inactive | inactive
Nc1ccc(Nc2ccnc3ccc(C(F)(F)F)cc23)cc1O | 59% (active) | 1% | 5 | 98% (active) | inactive | inactive | inactive | inactive
CC1CCC(NCc2c(O)ccc3ccccc23)CC1 (stereo not given) | 77% (active) | 13% | -1 | 95% (active) | inactive | inactive | inactive | inactive
CN(C)CCN(C)Cc1ccc(-c2cccc(-c3nc4ccccc4[nH]3)c2)cc1 | 78% (active) | 46% | -1 | 101% (active) | inactive | inactive | inactive | inactive
CCN(CCCN1CCCCC1)c1cc(C)nc(Nc2cc(C)ccc2C)n1 | 42% | 34% | 2 | 93% (active) | inactive | inactive | inactive | inactive
COc1ccc2nccc([C@@H](O)CN3CCC(NC(=O)c4ccc(Cl)c([N+](=O)[O-])c4)CC3)c2c1 | 43% | 14% | -1 | 88% (active) | inactive | inactive | inactive | inactive
CCOC(=O)c1cnc2cc(N3CCCC3)c(Cl)cc2c1OCC | 97% (active) | 0% | -2 | 97% (active) | inactive | inactive | inactive | inactive
CCCCN(CCCC)CCCCCCNc1c2ccccc2nc2ccccc12 | 87% (active) | 49% | 7 | 95% (active) | inactive | inactive | inactive | inactive
Nc1ccc(-c2nc3c(ccc4ccccc43)[nH]2)cc1 | 51% (active) | -21% | -1 | 84% (active) | inactive | inactive | inactive | inactive
Cc1cc(N2CCN(C)CC2)nc2ccc(NC(=O)c3cccc(N(C)C)c3)cc12 | 23% | 9% | 4 | 85% (active) | inactive | inactive | inactive | inactive
COc1cc(F)c2nccc([C@@H](O)CN3CC[C@@H](NC(=O)OCc4ccccc4)[C@@H](F)C3)c2c1 | 100% (active) | 44% | 2 | 99% (active) | inactive | inactive | inactive | inactive
COc1ccc(C2C(C(=O)Nc3cc(C)ccc3OC)c3ccccc3C(=O)N2C)cc1 (stereo not given) | 3% | 3% | 1 | 86% (active) | inactive | inactive | inactive | inactive
Cc1cc(NC(=O)c2cccs2)ccc1OC1CCN(Cc2ccccc2)CC1 | 91% (active) | 10% | 4 | 95% (active) | inactive | inactive | inactive | inactive
COc1ccc(CNCc2ccc(-c3cccc(-c4nc5ccc(F)cc5[nH]4)c3)cc2)cc1 | 94% (active) | 33% | 3 | 102% (active) | inactive | inactive | inactive | inactive
N#Cc1ccc(N2CCN(Cc3ccc(-c4cccc(-c5nc6ccccc6[nH]5)c4)cc3)CC2)nc1 | 29% | 33% | -1 | 95% (active) | inactive | inactive | inactive | inactive
